Compound activity as filed in PubChem BioAssay.
HCV inhibitor: qHTS Assay for Inhibitors of Hepatitis C Virus (HCV) | Huh7.5.1 HCVcc-Cre infection, luciferase reporter, 44 h | Potency, µM (series often up to 41.8 µM), inactives show at the top dose activity change, negative = inhibition, most hits filed as inhibitors | hit rate 3.4% among 340,000 | AID 651820, 2012; also: % is scaled to controls: 0 for no effect and ±100 for the full control effect
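A cell-based infection assay in which seeded cells (1,000 per well) receive test compound after 4 h, are inoculated with HCVcc-Cre at approximately 0.5 moi, and are incubated 44 h before luminescence detection.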
Pf growth 48h: Primary qHTS for delayed death inhibitors of the malarial parasite plastid, 48 hour incubation; P. falciparum luciferase growth in erythrocytes, 48 h; Potency, µM (titrated, usually from 28.7 µM), inactives show at the highest dose activity change, negative = inhibition, usual class: inhibitors; hit rate 5.9% among 310,000; also: % is scaled to controls: 0 for no effect and ±100 for the full control effect
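First compound was added to culture medium, then infected red cells at 0.1% parasitemia and 2% hematocrit (final). After incubation at 37 C under 5% CO2, luciferase detection reagent was dispensed and light output recorded.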
AMA1 RON2 block: qHTS for Inhibitors of AMA1-RON; Towards Development of Antimalarial Drug Lead: Primary Screen. Plasmodium falciparum AMA1 (3D7) - RON2 peptide interaction. AlphaScreen AMA1-biotinylated RON2 peptide binding. Potency, µM (titrated, usually from 58.2 µM), without a hit: at the highest dose activity change, negative = inhibition, hits mostly inhibitors. hit rate 0.2% among 360,000. AID 720542, 2013;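 also: 0% = vehicle wells and -100% = peptide control; nearly all actives have a fitted effect of over 45% in size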
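AMA1 (3D7) with his tag at 25 nM final met compounds first, then biotinylated RON2 peptide at 25 nM; detection used donor plus acceptor beads, 10 µg/mL apiece, read by AlphaScreen after 30 min at room temperature.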
Pf growth 96h: Primary qHTS for delayed death inhibitors of the malarial parasite plastid, 96 hour incubation | P. falciparum luciferase reporter growth, 96 h | Potency, µM (titrated, usually from 28.7 µM), for inactives: at the highest dose activity change, negative = inhibition, hits mostly inhibitors | hit rate 6.9% among 320,000 | AID 504834, 2011; also: % is scaled to controls: 0 for no effect and ±100 for the full control effect
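96 h incubation, 37 C, 5% CO2, of luciferase-reporter P. falciparum-infected RBCs (2% hematocrit, 0.05% parasitemia final) with test compounds; endpoint luminescence.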
SARS PLP yeast: qHTS of Yeast-based Assay for SARS-CoV PLP. S. cerevisiae expressing SARS-CoV PLpro, growth rescue. Potency, µM (series often up to 32.9 µM), for inactives: at the top dose activity, positive = growth rescue, actives largely listed as activators. hit rate 0.19% among 330,000. AID 485353, 2010; calls by dose curve; also: 0% is about no effect; nearly all actives have a fitted effect of over 55% in size
NS1 function inh: qHTS Assay for Inhibitors of Influenza NS1 Protein Function. Potency, µM (doses to about 46.1 µM), without a hit: at the highest dose activity, positive = more growth. hit rate 0.4% among 270,000. AID 2326, 2010; calls by dose curve; also: actives are rising curves; nearly all actives have a fitted effect of over 50% in size
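Compounds were scored for reversing the slow growth caused by influenza A NS1 in S. cerevisiae, measured by optical density at 600 nm. Assay medium contained 2% galactose at pH 6.0; NS1-free yeast of the same strain were the positive control.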
An asterisk follows results filed as active; ? = inconclusive; · = not tested or not shown; [ ] = another dose, or the depositor's remark. In the library only some 12% were active in any assay of this set; here they are far more common. Unless noted, calls follow the shape of the dose curve; as a rule, active = well fitted curve in the direction sought with a large enough effect; inconclusive = small, poorly fitted or top-dose-only effect, or another doubt; inactive = no such curve, though single readings can be large; an effect the other way counts as inactive or inconclusive. Potency is read from the fitted curve at half-maximal effect.

SMILES	HCV inhibitor	Pf growth 48h	AMA1 RON2 block	Pf growth 96h	SARS PLP yeast	NS1 function inh
CCC(=NCCCN(CC)CC)c1c(O)n(C2CCCCC2)c(=O)[nH]c1=O	-13.9%	-29.5%	1.9%	-8.4%	2.8%	-3.5%
CC(CN1CCN(C)CC1)OC(=O)c1cccc(F)c1 (stereo not given)	-6.5%	7.4%	-17.1%	?	6.7%	8.6%
O=C1CCC(C(=O)Nc2cccc(Br)c2)N1 (stereo not given)	10.5%	21.9%	-1.8%	274.9%	-2.0%	-1.5%
CN1C[C@@H]2C(c3ccccc3)C3(c4cccnc4)CC2(C3)[C@H]1c1ccccc1 (stereo not given in full)	?	11.7µM*	-3.7%	11.7µM*	-5.1%	11.1%
Cc1cc(NC(=O)COc2coc(CN3CCN(c4ccccc4F)CC3)cc2=O)no1	-15.3%	?	5.4%	9.28µM*	0.1%	·
Cc1ccc(C(=O)N/C(=C/c2cccs2)C(=O)NCc2ccco2)cc1	18.6%	-3.3%	26.1%	0.522µM*	-19.1%	16.8%
COc1ccc(C(c2nnnn2CC2CCCO2)N2CCC(C(N)=O)CC2)cc1 (stereo not given)	11.5%	9.9%	0.6%	-17.3%	-16.7%	15.1%
Cc1cc(/C([O-])=C(/C(=S)Nc2ccccc2)[n+]2ccccc2)c(C)n1-c1ccccc1	-20.1%	·	7.7%	?	-5.6%	17.0%
Cc1ccc(-n2c(SCC(N)=O)nc3c(oc4ccccc43)c2=O)cc1	-9.5%	26.5%	6.5%	45.3%	0.6%	0.9%
Cc1cc(OC(=O)c2c(F)cc(F)cc2F)nc(C)n1	3.1%	?	25.2%	54.5%	1.7%	·
NC(=O)c1sc2nnc(-c3ccccc3)c(-c3ccccc3)c2c1N	-15.8%	-6.0%	-6.2%	-8.5%	-0.4%	4.2%
CC(C)Cn1nc(NC(=O)c2cccs2)c2cc3ccccc3nc21	8.91µM*	?	158.6%	?	-0.2%	-1.6%
Cc1cccc(N(Cc2cc3cc(C)ccc3[nH]c2=O)C(=O)c2cccs2)c1	?	13.1µM*	5.3%	7.38µM*	0.4%	2.1%
Cc1cc(C)c2c(n1)nn1c(NCCOCCO)cc(C)nc21	5.3%	1.9%	?	·	-3.0%	8.2%
Cc1ccc(Cl)cc1NC(=S)N(Cc1ccccc1)Cc1cccnc1	?	10.4µM*	9.3%	-27.9%	-6.2%	-7.0%
N=C(N)c1ccc(-c2ccc(-c3ccc(C(=N)N)cc3)o2)cc1	·	·	·	·	·	-36.8%
O=C(CN1C(=O)c2ccccc2S1(=O)=O)Nc1cc(S(=O)(=O)N2CCCCC2)ccc1Cl	-10.3%	-11.9%	0.0%	?	1.8%	·
NC1=NC2(CCCCC2)N=C(Nc2ccc(Br)cc2)N1	?	1.04µM*	24.7%	?	-7.9%	-8.2%
CC(=O)Nc1cc(NC(C)=O)cc(C(=O)OCC(=O)c2ccc3c(c2)NC(=O)CO3)c1	?	-24.2%	-22.8%	33.9%	3.3%	·
COc1cc(/C=N/NC(N)=O)ccc1OCC(=O)Nc1cc(C)c(C)cc1Br	6.3%	17.7%	-6.4%	-0.3%	-0.8%	1.4%
COc1ccc(N2C3=C(C(=O)CC(C)(C)C3)C(c3ccccc3OC)C3=C2CC(C)(C)CC3=O)cc1	-17.6%	?	-2.2%	?	-1.0%	-1.5%
CC(C)(C)c1ccc(C(=O)NCCC(=O)Nc2cc(Cl)ccc2N2CCOCC2)cc1	11.2µM*	13.1µM*	-0.8%	?	-5.3%	·
CC(C)C[C@@]12C(=O)N(c3cccc(F)c3)C(=O)N1[C@H](c1ccc(F)cc1)[C@@H]1C(=O)N(C3CCCCC3)C(=O)[C@@H]12	7.1%	10.4µM*	-9.0%	?	0.2%	·
Cc1ccc(OCC(=O)Oc2c(C)cccc2C)cc1	7.2%	7.4%	23.4%	0.329µM*	10.5%	-13.0%
O=C(O)Cc1cccc(=O)c(O)c1C(=O)O	21.9%	·	3.6%	·	·	·
N=C(SC1CC(=O)N(c2ccc(F)cc2)C1=O)N1N=C(c2ccccc2)CC1c1ccccc1 (stereo not given)	35.1%	2.08µM*	-7.9%	33.3%	-2.0%	·
